Bioassay records deposited in PubChem by several laboratories.
Only some compounds are listed: those with a hit (about 1.5% of all), similar ones and a draw of the others.
Keap1 Nrf2 FP: Keap1-Nrf2 (human) interaction inhibition; actives 0.15% (n = 340,000); inhibition, % at 9.4 µM; Q14145; AID 504523; Keap1 Kelch-Nrf2 peptide fluorescence polarization, 1536-well; in the data active = inhibition above about 12%;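 also: human Keap1 Kelch domain with fluorescein labeled Nrf2 9mer peptide probe; 0% = neutral control wells and 100% = peptide positive control; higher means more block of Keap1 binding to Nrf2 peptide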
EBV gp42 inh: EBV gp42 inhibition; Fluorescence polarization binding assay, mP read-out; inhibition, % (tested at 21.74 µM); actives 0.42% (n = 220,000); AID 1085; in the data active = inhibition above about 50%
C-LANA FP: blocks KSHV LANA C-terminal domain binding to DNA. MBP-C-LANA/FAM-LBS DNA binding, fluorescence polarization. inhibition, % at 9 µM. actives 0.078% (n = 340,000);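 active = highest replicate inhibition at or above 60% at 9 µM, even if other replicates fall short; inactive = all replicates below 60% inhibition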;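 also: 0% = neutral control wells and 100% = 4 µM acridine orange control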
LANA-H2B inh: blocks KSHV LANA binding to histone H2A/H2B; actives 0.6% (n = 320,000); cell-free LANA-H2A/H2B peptide, fluorescence polarization; inhibition, % (concentration not given with the values); AID 2629; Q9QR71; in the data active = inhibition mostly above about 10%, no sharp cut-off; inactive = mostly below about 6.7%
Target sequence (Q9QR71 whole entry, looked up): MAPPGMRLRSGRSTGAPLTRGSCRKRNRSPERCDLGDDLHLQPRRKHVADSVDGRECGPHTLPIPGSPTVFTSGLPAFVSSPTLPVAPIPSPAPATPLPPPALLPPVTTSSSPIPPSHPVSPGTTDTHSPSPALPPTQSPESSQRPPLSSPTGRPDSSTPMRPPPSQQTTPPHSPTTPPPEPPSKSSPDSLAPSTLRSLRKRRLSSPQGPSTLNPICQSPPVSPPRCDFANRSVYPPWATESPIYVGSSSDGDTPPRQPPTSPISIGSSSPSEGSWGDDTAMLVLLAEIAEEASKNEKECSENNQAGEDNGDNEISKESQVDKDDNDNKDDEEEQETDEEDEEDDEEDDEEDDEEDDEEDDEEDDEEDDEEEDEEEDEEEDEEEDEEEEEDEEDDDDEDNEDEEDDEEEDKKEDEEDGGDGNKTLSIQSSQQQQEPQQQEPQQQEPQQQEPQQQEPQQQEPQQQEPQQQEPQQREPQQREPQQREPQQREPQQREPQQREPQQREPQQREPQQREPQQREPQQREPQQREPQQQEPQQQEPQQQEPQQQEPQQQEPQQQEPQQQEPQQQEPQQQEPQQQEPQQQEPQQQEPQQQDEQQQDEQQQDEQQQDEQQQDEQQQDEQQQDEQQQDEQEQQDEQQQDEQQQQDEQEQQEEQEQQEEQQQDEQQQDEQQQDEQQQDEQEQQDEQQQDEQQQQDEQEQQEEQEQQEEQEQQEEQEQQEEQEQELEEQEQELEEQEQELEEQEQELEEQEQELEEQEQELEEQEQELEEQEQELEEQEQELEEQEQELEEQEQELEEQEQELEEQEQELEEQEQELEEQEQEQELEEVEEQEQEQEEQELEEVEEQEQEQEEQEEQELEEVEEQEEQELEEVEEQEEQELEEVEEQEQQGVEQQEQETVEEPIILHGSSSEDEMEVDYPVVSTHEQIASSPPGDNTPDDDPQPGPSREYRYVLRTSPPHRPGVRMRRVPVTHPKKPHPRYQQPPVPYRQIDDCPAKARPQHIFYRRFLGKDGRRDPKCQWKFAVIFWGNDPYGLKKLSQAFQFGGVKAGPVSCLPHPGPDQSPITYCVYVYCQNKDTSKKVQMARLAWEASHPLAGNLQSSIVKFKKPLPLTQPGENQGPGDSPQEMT
GLD-1 TGE inh: GLD-1-TGE RNA interaction inhibition (C. elegans); Q17339; purified GLD-1 + fluorescein TGE RNA, fluorescence polarization; inhibition, % at 5.96 µM; actives 0.44% (n = 320,000); AID 2280;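 active = percent inhibition above a per-plate cutoff, the plate mean of test compounds plus 3 SD, cut at about 30% in these data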;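 also: 0% = DMSO wells with GLD-1 and probe and 100% = wells lacking GLD-1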
E coli Lon inh: inhibitors of E. coli Lon protease. P0A9M0. purified E. coli Lon protease, fluorescence polarization. inhibition, % at 7.94 µM. actives 0.42% (n = 360,000); in the data active = inhibition above about 13%, passing the limit was not always enough;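 also: 0% = enzyme with probe and DMSO and 100% = no enzyme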
GLD-1 TGE cf: GLD-1 TGE RNA interaction inhibition, confirmation. shares compounds with GLD-1 TGE inh. GLD-1/FL-TGE RNA fluorescence polarization, biochemical. inhibition, % at 5.96 µM. actives 10% (n = 550). AID 2459;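 active = average inhibition across triplicates above the hit cutoff set in the primary screen, cut at about 32% in these data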;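 also: 0% = GLD-1 with RNA probe and DMSO and 100% = wells lacking GLD-1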
The depositor's hits bear a star.

Screening CCN(CC)C(=O)c1sc2nc(-c3cccs3)cc(-c3cccs3)c2c1N returned Keap1 Nrf2 FP -1, EBV gp42 inh 47, C-LANA FP 0, LANA-H2B inh 8, GLD-1 TGE inh -12 and E coli Lon inh -2.
`Cc1ccc(/C=C2/NC(=O)N(Cc3ccccc3F)C2=O)o1` gave Keap1 Nrf2 FP -4, EBV gp42 inh -135, C-LANA FP -1, LANA-H2B inh 4, GLD-1 TGE inh 34*, E coli Lon inh 4 and GLD-1 TGE cf -50.
Screening COc1cccc(OCCNc2cc(N3CCCCC3)ccc2[N+](=O)[O-])c1 returned Keap1 Nrf2 FP 2, EBV gp42 inh -22, C-LANA FP -1, LANA-H2B inh 0, GLD-1 TGE inh 59*, E coli Lon inh -11 and GLD-1 TGE cf -3.
Screening CC(C)CCNc1c(-c2cccs2)nc2ccccn12 returned Keap1 Nrf2 FP -1, EBV gp42 inh -15, C-LANA FP -4, LANA-H2B inh -5, GLD-1 TGE inh 46*, E coli Lon inh -4 and GLD-1 TGE cf 2.
For CC1CCCN(Cc2c(C(=O)N3CCc4ccccc4C3)nc3ccc(Cl)cn23)C1 (stereo unspecified) the results were Keap1 Nrf2 FP 0, C-LANA FP 0, LANA-H2B inh 0, GLD-1 TGE inh 11 and E coli Lon inh -3.
`O=C(O)CN1C(=O)/C(=C\c2cc(Br)ccc2OCc2ccccc2Cl)SC1=S` gave Keap1 Nrf2 FP -3, C-LANA FP 11, LANA-H2B inh 1, GLD-1 TGE inh 1 and E coli Lon inh -4.
`CCC(C)NC(=S)N(CCc1ccccc1)Cc1cc2cc(OC)c(OC)cc2[nH]c1=O` (stereo unspecified) gave Keap1 Nrf2 FP -2, EBV gp42 inh 5, C-LANA FP 0, LANA-H2B inh 4, GLD-1 TGE inh 1 and E coli Lon inh 5.
Screening O=S(=O)(c1cccc(Cl)c1)N1CN(CC2CCCO2)c2nc3ccccc3nc21 (stereo unspecified) returned Keap1 Nrf2 FP -2, C-LANA FP -2, LANA-H2B inh 0, GLD-1 TGE inh 29 and E coli Lon inh 9.
CS(=O)(=O)Nc1ccc(C(=O)NCCSCc2c(F)cccc2Cl)cc1 was read as Keap1 Nrf2 FP 3, EBV gp42 inh -9, C-LANA FP -1, LANA-H2B inh 8, GLD-1 TGE inh 37*, E coli Lon inh -4 and GLD-1 TGE cf -3.
For Cc1oc(/N=C/c2ccc3c(c2)OCO3)c(C#N)c1C the results were Keap1 Nrf2 FP -2, EBV gp42 inh 1, C-LANA FP 4, LANA-H2B inh 1, GLD-1 TGE inh 36*, E coli Lon inh 4 and GLD-1 TGE cf -3.
`CC1(NC(=O)CC(c2ccccc2)(c2ccccc2)c2ccccc2)CCN(CCCc2ccccc2)C1=O` (stereo unspecified) gave Keap1 Nrf2 FP -6, C-LANA FP 0, LANA-H2B inh -2, GLD-1 TGE inh 5 and E coli Lon inh -3.
For Cc1cc(Oc2ccc(=O)[nH]n2)nc(Cl)n1 the results were Keap1 Nrf2 FP -3, EBV gp42 inh -8, C-LANA FP 0, LANA-H2B inh -4, GLD-1 TGE inh 35*, E coli Lon inh -3 and GLD-1 TGE cf -5.
`CCCCC(=O)Nc1ccc(NCc2ccc(C)s2)cc1` gave Keap1 Nrf2 FP 3, C-LANA FP 1, LANA-H2B inh 2, GLD-1 TGE inh 38*, E coli Lon inh -9 and GLD-1 TGE cf 4.
For COc1ccc(Nc2nnc(SCc3cc(=O)n4ccsc4n3)s2)cc1 the results were Keap1 Nrf2 FP -2, EBV gp42 inh 42, C-LANA FP 1, LANA-H2B inh -4, GLD-1 TGE inh 41*, E coli Lon inh 15 and GLD-1 TGE cf 36*.
Nc1cccc(C(=O)OCC(=O)Nc2cccc3c2C(=O)c2ccccc2C3=O)c1 was read as Keap1 Nrf2 FP 2, EBV gp42 inh 92*, C-LANA FP 3, LANA-H2B inh -2, GLD-1 TGE inh 47*, E coli Lon inh 6 and GLD-1 TGE cf 67*.
Cn1c(=O)c(/C=C/c2ccc(F)cc2)nc2ccccc21 was read as Keap1 Nrf2 FP -3, EBV gp42 inh -19, C-LANA FP 8 and E coli Lon inh 5.
For N#CC1=C(N)Oc2cc(O)c(Cl)cc2C1c1cccnc1 (stereo unspecified) the results were Keap1 Nrf2 FP -10, C-LANA FP -8, LANA-H2B inh -4 and E coli Lon inh -57.
For CCCCC[C@@H](C)N1C[C@H](COCc2ccccc2)Oc2cc(N3CCC[C@@H]3CO)ccc2S1(=O)=O the results were E coli Lon inh 8.
Screening NC(=O)c1ccccc1NC(=O)/C=C/c1ccc(Cl)cc1 returned Keap1 Nrf2 FP 3, EBV gp42 inh -10, C-LANA FP -2, LANA-H2B inh -1, GLD-1 TGE inh 56*, E coli Lon inh -10 and GLD-1 TGE cf -5.
`Cc1ccc(C2C=C(c3ccccc3)Nc3ncnn32)cc1` (stereo unspecified) gave Keap1 Nrf2 FP -1, C-LANA FP 5, LANA-H2B inh -3, GLD-1 TGE inh 33*, E coli Lon inh 9 and GLD-1 TGE cf 1.
NS(=O)(=O)c1cccc(NC(=O)CN2CCc3ccccc32)c1 was read as Keap1 Nrf2 FP -2, EBV gp42 inh 2, C-LANA FP -2, LANA-H2B inh 4, GLD-1 TGE inh 47*, E coli Lon inh -1 and GLD-1 TGE cf -4.
For COc1ccc(N(CCOc2ccccc2)S(=O)(=O)c2ccccc2)cc1 the results were Keap1 Nrf2 FP -2, C-LANA FP 0, LANA-H2B inh 7, GLD-1 TGE inh 9 and E coli Lon inh -7.
`CCCn1c(/N=C/c2c[nH]c3ccccc23)nc2ccccc21` gave Keap1 Nrf2 FP -1, EBV gp42 inh 5, C-LANA FP -2, LANA-H2B inh -8, GLD-1 TGE inh 40*, E coli Lon inh 2 and GLD-1 TGE cf 1.
`CN(C)CCNc1ccc2nnn3c4ccc(O)cc4c(=O)c1c23` gave Keap1 Nrf2 FP -3, C-LANA FP -20 and E coli Lon inh 7.
For Cc1ccc(-c2nn(CCC(=O)Nc3cccnc3)c(=O)c3ccccc23)cc1 the results were EBV gp42 inh -15, LANA-H2B inh 0, GLD-1 TGE inh 61*, E coli Lon inh 0 and GLD-1 TGE cf -3.
For CCCCCCOc1ccc(C(=O)O)cc1C#N the results were Keap1 Nrf2 FP -3, EBV gp42 inh 6, C-LANA FP -1, LANA-H2B inh 5, GLD-1 TGE inh 40*, E coli Lon inh -3 and GLD-1 TGE cf -3.
